Bioassay records (PubChem BioAssay)
Pf growth 96h: P. falciparum growth inhibition at 96 hour, primary screen for plastid delayed-death inhibitors; P. falciparum luciferase reporter growth, 96 h; Potency, µM (doses to about 28.7 µM), for inactives: at the top dose activity change, negative = inhibition, actives largely listed as inhibitors; 6.9% of 320,000 active; further: on the % scale 0 is the no-effect control and ±100 the full control effect
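Infected RBCs, 2% Hct / 0.05% parasitemia final; luciferase-reporter P. falciparum; cpd 96 h, 37 C, 5% CO2; luciferase detection reagent; luminescence.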
Pf growth 48h: P. falciparum growth inhibition at 48 hours (one generation); P. falciparum luciferase growth in erythrocytes, 48 h; Potency, µM (highest dose often 28.7 µM), for the others: top-dose activity change, negative = inhibition, hits mostly inhibitors; 5.9% of 310,000 active; AID 504832; further: on the % scale 0 is the no-effect control and ±100 the full control effect
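Parasite viability was followed by luminescence of a genomically integrated firefly luciferase. Cultures held 0.1% parasitemia at 2% hematocrit (final), incubated under 5% CO2 at 37 C.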
HCV inhibitor: inhibitors of hepatitis C virus infection | Huh7.5.1 HCVcc-Cre infection, luciferase reporter, 44 h | Potency, µM (top dose mostly 41.8 µM), for the others: at the top dose activity change, negative = inhibition, usual class: inhibitors | 3.4% of 340,000 active | AID 651820; further: on the % scale 0 is the no-effect control and ±100 the full control effect
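Compounds are dispensed onto cells plated 4 h earlier at 1,000 per well, with HCVcc-Cre virus (about 0.5 moi) added next. Following 44 h of culture, luminescent signal is measured for 15 sec after 15 min with substrate at room temperature.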
AMA1-RON2 inh: AMA1-RON2 (P. falciparum) interaction inhibition; AlphaScreen AMA1-biotinylated RON2 peptide binding; Potency, µM (doses to about 58.2 µM), for the others: top-dose activity change, negative = inhibition, actives largely listed as inhibitors; 0.2% of 360,000 active; AID 720542;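 further: 0% = vehicle wells and -100% = peptide control; nearly all actives have a fitted effect of over 45% in size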
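AMA1 (3D7) with his tag at 25 nM final met compounds first, then biotinylated RON2 peptide at 25 nM; detection used donor plus acceptor beads, 10 µg/mL apiece, read by AlphaScreen after 30 min at room temperature.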
HCV inh confirm: HCV inhibition, cherry-pick confirmation | shares compounds with HCV inhibitor | HCVcc-Cre infectious virus cell assay, luciferase, inhibition | Potency, µM (doses to about 41.8 µM), for the others: top-dose activity, negative = inhibition, actives largely listed as inhibitors | 78% of 640 active | AID 720575; further: nearly all actives have a fitted effect of over 80% in size
HCV host tox: toxic to HCV host cells, flagging false HCV inhibitors | HCV host cell line cytotoxicity counterscreen | 22% of 640 active | Potency, µM (titrated, usually from 41.8 µM), inactives show at the highest dose activity change, negative = cytotoxicity, hits mostly inhibitors | shares compounds with HCV inhibitor;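 further: 44 h compound exposure; on the % scale 0 is the no-effect control and ±100 the full control effect; nearly all actives have a fitted effect of over 55% in size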
Starred values were filed as active, the others as inactive; i = inactive; ? = inconclusive; . = no result given. A selection: hits, their analogues and other compounds. The true share with any hit is near 11%. The call rests on the fitted dose curve; in most records, active means well fitted curve in the direction sought with a large enough effect; inconclusive means small, poorly fitted or top-dose-only effect, or another doubt; inactive means no such curve, though single readings can be large; an effect the other way counts as inactive or inconclusive. Potency means the concentration at half of the fitted maximal effect.

SMILES	Pf growth 96h	Pf growth 48h	HCV inhibitor	AMA1-RON2 inh	HCV inh confirm	HCV host tox
COc1ccc(NC(=S)N2CCCC(c3nc4ccc(C)cc4[nH]3)C2)cc1 (stereo unspecified)	?	-3%	5µM*	14%	0.035µM*	10%
O=C(NCC1CCCO1)C(c1cccs1)N(Cc1cccs1)C(=O)Cn1nnc(-c2cccs2)n1 (stereo unspecified)	-30%	?	-19%	6%	.	.
COCCN(C(=O)COC(=O)c1cc2c(s1)CCC2)c1c(N)n(Cc2ccccc2)c(=O)[nH]c1=O	?	?	?	-16%	-26%	28%
c1ccc(Nc2nc(NCc3ccco3)c3ccccc3n2)cc1	?	?	4µM*	-25%	14µM*	25µM*
COc1ccc(Cc2c(C3CCCCC3)nc3ccc(Br)cn23)c(C)c1	.	.	.	-30%	.	.
CCN(c1ccc(OC)cc1)S(=O)(=O)N1CCCC(C(=O)NCc2ccc(OC(C)C)cc2)C1 (stereo unspecified)	.	.	.	2%	.	.
CS(=O)c1ccccc1-c1nc(-c2cccc(Cl)c2)no1 (stereo unspecified)	74%	368%	?	2%	.	.
CCCCCCCCn1ccc(=N)cc1	?	0.37µM*	0.89µM*	-16%	1.8µM*	2.2µM*
COc1ccc(C(=O)c2ccccc2)c(OCC(=O)NC2CC2)c1	?	0%	-17%	31%	.	.
Cc1ccc(C(=O)NCc2cccnc2)cc1S(=O)(=O)Nc1ccccc1	0%	-7%	?	-4%	.	.
O=C(NNc1ccnc2cc(Cl)ccc12)C1CCCCC1	1µM*	1.7µM*	2.8µM*	4%	0.89µM*	1.6µM*
COc1ccc(-n2ccnc2CN2CCN(C3CCCC3)C(CCO)C2)cc1 (stereo unspecified)	45%	-1%	14%	21%	.	.
COc1ccc2c(C)cc(SCc3c(C)noc3C)nc2c1	4%	-12%	6.3µM*	35%	22µM*	-31%
COc1ccc2c(c1)CCc1c-2nc2ccccc2c1N1CCOCC1	?	?	4.5µM*	9%	-21%	-51%
Cc1ccccc1C(=O)NC(=S)Nc1ccccc1N1CCCC1	11%	?	?	0%	.	.
CCC(=O)Nc1sc2c(c1C(=O)OC)CCN(Cc1ccccc1)C2	-4%	?	?	-24%	.	.
